Source: PubChem BioAssay AID743100 (Vanderbilt Specialized Chemistry Center, 2013)
A number with no mark means an inactive call. Calls of active or inactive are those of the source.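 How the source made its calls: active means calcium response above 60% of the acetylcholine maximum at human M5, as a positive modulator; inactive means the rest.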

Molecular target: Muscarinic acetylcholine receptor M5 (Homo sapiens) (UniProt P08912)
Experiment: potentiators of ACh response at human M5 – cell-based, single concentration, CHO-K1 hM5, calcium flux (AID 743100)
Details: CHO-K1 hM5, Fluo-4 calcium flux, ACh EC20, active compounds read high; at 10 µM unless noted

Sequence of Muscarinic acetylcholine receptor M5 (Homo sapiens) (P08912 whole entry, looked up): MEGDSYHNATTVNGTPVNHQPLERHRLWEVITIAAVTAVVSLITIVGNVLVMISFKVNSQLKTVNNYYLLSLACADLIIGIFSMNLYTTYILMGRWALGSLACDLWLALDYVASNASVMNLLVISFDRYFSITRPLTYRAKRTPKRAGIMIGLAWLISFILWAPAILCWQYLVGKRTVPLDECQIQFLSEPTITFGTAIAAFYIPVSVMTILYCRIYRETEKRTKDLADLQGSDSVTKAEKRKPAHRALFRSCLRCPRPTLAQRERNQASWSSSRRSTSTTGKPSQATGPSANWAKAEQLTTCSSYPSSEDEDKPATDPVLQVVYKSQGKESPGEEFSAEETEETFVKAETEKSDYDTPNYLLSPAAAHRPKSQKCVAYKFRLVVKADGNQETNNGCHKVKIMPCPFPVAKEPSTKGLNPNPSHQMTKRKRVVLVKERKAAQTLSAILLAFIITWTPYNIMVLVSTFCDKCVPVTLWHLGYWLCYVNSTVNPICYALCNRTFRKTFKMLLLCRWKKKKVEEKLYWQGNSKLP

SMILES | % ACh max response
CCN(Cc1ccccc1)C(=O)C1CCN(S(=O)(=O)c2cccc(OC(F)F)c2)CC1 | 70.2% [at 30 µM] (active)
CCN([C@H](C)c1ccccc1)S(=O)(=O)C1CCN(S(=O)(=O)c2ccc3cn[nH]c3c2)CC1 | 19.4%
CCN(Cc1cccc(Cl)c1)C(=O)C1CCN(S(=O)(=O)c2ccc3cn[nH]c3c2)CC1 | 73.9% (active)
CN(C)C(=O)C1(Cc2ccccc2)CCN(S(=O)(=O)c2ccc3occc3c2)CC1 | 8.49%
CCN(C(=O)C1CCN(S(=O)(=O)c2ccc(-n3cccn3)cc2)CC1)[C@H](C)c1ccccc1C(F)(F)F | 22.7%
CCN(Cc1ccccc1)C(=O)C1CCN(S(=O)(=O)c2ccc(C(C)(C)C)cc2)CC1 | 59.3% [at 30 µM]
CC(=O)N(Cc1ccccc1)CC1CCN(S(=O)(=O)c2ccc3cn[nH]c3c2)CC1 | 11.4%
CCNC(=O)C1(Cc2ccccc2)CCN(S(=O)(=O)c2ccc3occc3c2)CC1 | 22.2%
CCN(Cc1ccccc1)C(=O)C1CCN(S(=O)(=O)Cc2ccccc2Br)CC1 | 5.25% [at 30 µM]
CCN(Cc1ccccc1)C(=O)C1CCN(S(=O)(=O)c2ccc3cn(C)nc3c2)CC1 | 64.9% (active)
CCN(Cc1ccccc1F)C(=O)C1CCN(S(=O)(=O)c2ccc3cn[nH]c3c2)CC1 | 69.8% (active)
CCN(C(=O)C1CCN(S(=O)(=O)c2ccc3occc3c2)CC1)[C@H](C)c1ccccc1C(F)(F)F | 34.4%
CCN(Cc1ccccc1)C(=O)C1CCN(S(=O)(=O)c2ccc3c(c2)OCCO3)CC1 | 72.2% [at 30 µM] (active)
CC(=O)N(Cc1ccccc1)CC1CCN(S(=O)(=O)c2ccc3c(c2)OCCO3)CC1 | 7.56%
COc1ccc(S(=O)(=O)N2CCC(C(=O)N(C)Cc3ccccc3)CC2)cc1 | 64.5% [at 30 µM] (active)
CCN(Cc1ccc(Oc2ccccc2)cc1)C(=O)C1CCN(S(=O)(=O)c2ccc3cn[nH]c3c2)CC1 | 39.1%
CCN(Cc1ccccc1)C(=O)C1CCNCC1 | 14.9% [at 30 µM]
CCN(Cc1ccccc1C(F)(F)F)C(=O)C1(F)CCN(S(=O)(=O)c2ccc(-n3cccn3)cc2)CC1 | 51.8%
CCN(Cc1ccccc1)C(=O)C1CCN(S(=O)(=O)c2cccnc2Cl)CC1 | 30% [at 30 µM]
CCN(CC1CCN(S(=O)(=O)c2cccc(OC)c2)CC1)C(=O)c1ccccc1 | 15.2%
